Seven compounds from PubChem BioAssay (Tox21) can be followed below.

A short description of assay [1]: qHTS assay to identify small molecule antagonists of the sonic hedgehog signaling (Shh) pathway (AID 1259369; calls by dose curve; also: nearly all actives have a fitted effect of over 45% in size; also: potency is read from the fitted curve at half-maximal effect). An outline of the steps: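 Stable Gli1-Luc reporter NIH/3T3 clone; quantitative HTS in stimulated mode with conditioned medium. Luminescence measured after 24hr compound treatment at 37 C.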
Background: In qHTS, concentration-response curves come from the screen itself.

The nature of assay [2]: qHTS assay to identify small molecule agonists of the androgen receptor (AR) signaling pathway in the presence of an antagonist - cell viability counter screen (AID 1259379). Also: nearly all actives have a fitted effect of over 25% in size. Also: potency is read from the fitted curve at half-maximal effect. An outline of the steps:
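Nilutamide-containing (3.0uM final) MDA-kb2 cultures, 3,000 cells/well, were treated with compounds across 15 concentrations. After 16 hr at 37C with no CO2, cell viability was determined by CellTiter-Fluor fluorescence in the luciferase assay wells.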

A short description of assay [3]: qHTS assay to identify small molecule agonists of the estrogen receptor beta (ER-beta) signaling pathway - cell viability counter screen (AID 1259380). Also: nearly all actives have a fitted effect of over 30% in size. Also: potency is read from the fitted curve at half-maximal effect. The gist of the method:
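Steps: plate ER-beta-UAS-bla HEK293T cells, rest 6 hr; add compounds in DMSO; incubate 16 hr at 37C, 5% CO2; add FRET substrate 2 hr; add CellTiter-Glo, wait 30 min at room temperature; read luminescence.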

Assay [4] is described as follows: qHTS assay to identify small molecule antagonists of the estrogen receptor beta (ER-beta) signaling pathway - cell viability counter screen (AID 1259382).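 Also: HEK293T cells carrying ER-beta-UAS-bla reporter stimulated with estradiol; series mostly up to about 92 µM; nearly all actives have a fitted effect of over 55% in size.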 The gist of the method:
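Viability is scored by CellTiter-Glo luminescence (30 min, room temperature) in ER-beta-UAS-bla HEK293T wells already read for reporter fluorescence. Compound exposure lasts 16 hr at 37C alongside 1nM 17-beta-estradiol in charcoal-stripped serum medium.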

Assay [5] in a line: qHTS assay to identify small molecule agonists or antagonists of the thyroid stimulating hormone receptor (TSHR) signaling pathway - wild type cell line counter screen (AID 1259384; calls by dose curve). An outline of the steps:
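Wild-type HEK293 cells were plated 18 h at 37 C/5% CO2, pin-dosed with compound plus Ro20-1724 medium, held 30 min at room temperature, then given cAMP-d2 and anti-cAMP-cryptate; fluorescence was read after 1 h. Fifteen concentrations, triplicate.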

A short description of assay [6]: qHTS assay to identify small molecule agonists of the estrogen receptor alpha (ER-alpha) signaling pathway in the presence of an antagonist - cell viability counter screen (AID 1259386).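 Also: cells exposed to compounds for 22 h at 37 °C before the viability read; nearly all actives have a fitted effect of over 30% in size.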 Also: potency is read from the fitted curve at half-maximal effect. The gist of the method:
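In this counter screen, compound effects on VM7Luc4E2 viability were tested in the presence of the antagonist ICI-182,780 at 10.0nM final. Compounds were dosed at 15 concentrations, exposure lasted 22hr, and the CellTiter-Fluor signal was read.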

The target in assay [7] is Progesterone receptor (Homo sapiens) (UniProt P06401). The assay is described as follows: qHTS assay to identify small molecule agonists of the progesterone receptor (PR) signaling pathway (AID 1346784; calls by dose curve; also: nearly all actives have a fitted effect of over 30% in size). An outline of the steps:
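Fluorescence from LiveBLAzer B/G FRET substrate cleavage (2 hr, RT) reported PR activation in PR-UAS-bla HEK 293T cells treated 16 hr at 37C/5% CO2 with compounds; medium contained 2% charcoal-stripped FBS.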

Assay [8] has the same target. The assay is described as follows: qHTS assay to identify small molecule antagonists of the progesterone receptor (PR) signaling pathway (AID 1346795; active = well fitted inhibition curve with a large enough effect in the signal ratio in the repeat runs, not every such curve was filed as active; the % refers to the signal ratio). An outline of the steps:
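Fluorescence intensity measured 2 hr after adding beta-lactamase FRET substrate to PR-UAS-bla HEK293T cells that had been co-treated 16 hr with compound and 1 nM R5020 (final concentration) in 2% charcoal-stripped FBS.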

The nature of assay [9]: qHTS assay to identify small molecule antagonists of the progesterone receptor (PR) signaling pathway - cell viability counter screen (AID 1346798). Also: nearly all actives have a fitted effect of over 50% in size. Also: potency is read from the fitted curve at half-maximal effect. The gist of the method: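 CellTiter-Glo luminescence; PR-UAS-bla HEK293T, 3,000 cells/well; compound + R5020, 16 hr, 37C/5% CO2; 30 min RT before read.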
Assay [10] is described as follows: qHTS assay to identify small molecule agonists of the progesterone receptor (PR) signaling pathway - cell viability counter screen (AID 1346799; calls by dose curve; also: nearly all actives have a fitted effect of over 45% in size; also: potency is read from the fitted curve at half-maximal effect). An outline of the steps: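 In parallel with the beta-lactamase readout, cytotoxicity toward PR-UAS-bla HEK293T cells was measured by CellTiter-Glo luminescence following 16 hr compound incubation in 2% charcoal-stripped FBS medium.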

A short description of assay [11]: qHTS assay to identify small molecule antagonists of the TGF-beta/Smad signaling pathway - cell viability counter screen (AID 1346824). Also: nearly all actives have a fitted effect of over 50% in size. The gist of the method:
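SBE-bla HEK 293T cells were plated overnight at 37 C, then given compounds in DMSO plus TGF-beta1 (added as 0.25 ng/mL solution) for 5 hr. After the bla read, CellTiter-Glo was added to the same wells and luminescence read after 30 min at room temperature.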

A short description of assay [12]: qHTS assay to identify small molecule agonists of the TGF-beta/Smad signaling pathway - cell viability counter screen (AID 1346829). Also: top concentration of the series differs between compounds; nearly all actives have a fitted effect of over 45% in size. An outline of the steps:
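HEK 293T SBE-bla line, 5 hr compound exposure at 37 C, multiplexed CellTiter-Glo viability read by luminescence.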

Assay [13] addresses Androgen receptor (Homo sapiens) (UniProt P10275). The assay is described as follows: qHTS assay to identify small molecule agonists of the androgen receptor (AR) signaling pathway in the presence of an antagonist (AID 1259381; calls by dose curve; also: nearly all actives have a fitted effect of over 15% in size). An outline of the steps: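 Reporter-gene luminescence from MDA-kb2 cells exposed 16hr at 37C (0% CO2) to 15-point compound titrations with 3.0uM final nilutamide as AR antagonist.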

The target of assay [14] is Thyrotropin receptor (Homo sapiens) (UniProt P16473). The assay is described as follows: qHTS assay to identify small molecule antagonists of the thyroid stimulating hormone receptor (TSHR) signaling pathway (AID 1259385; calls by dose curve; also: nearly all actives have a fitted effect of over 20% in size). The gist of the method:
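TSHR-HEK293 cells were plated and held 18 h at 37C/5% CO2, then given compound plus Ro20-1724 and stimulated with TSH at 1.5 ng/mL final. After 30 min at room temperature, cAMP was detected with cAMP-d2/anti-cAMP-cryptate (1 h) by fluorescence.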

Assay [15] in a line: qHTS assay to identify small molecule agonists of the TGF-beta/Smad signaling pathway (AID 1346859; active = well fitted activation curve with a large enough effect in the signal ratio in the repeat runs, not every such curve was filed as active; the % refers to the signal ratio; also: series mostly up to about 77 µM). The gist of the method: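 After overnight seeding, SBE-bla HEK 293T cells are dosed with compounds in DMSO and kept 5 hr at 37 C, 5% CO2. LiveBLAzer-type FRET substrate is then applied for 2 hr at room temperature.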
The target in assay [16] is Estrogen receptor beta (Homo sapiens) (UniProt Q92731). Description: qHTS assay to identify small molecule agonists of the estrogen receptor beta (ER-beta) signaling pathway (AID 1259377; active = well fitted activation curve with a large enough effect in the signal ratio in the repeat runs, not every such curve was filed as active; the % refers to the signal ratio). The gist of the method:
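qHTS in ER-beta-UAS-bla HEK293T cells: 6 hr settling, then 16 hr compound at 37C, then LiveBLAzer substrate 2 h at RT before fluorescence reading.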

In assay [17] the target is Thyrotropin-releasing hormone receptor (Homo sapiens) (UniProt P34981). The assay is described as follows: qHTS assay to identify small molecule antagonists of the thyrotropin-releasing hormone receptor (TRHR) signaling pathway (AID 1346877; active = well fitted inhibition curve with a large enough effect in the repeat runs, not every such curve was filed as active; also: series mostly up to about 51 µM). An outline of the steps:
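Kinetic fluorescence (3 min, 1 s resolution) following stimulation with TRH at 1 nM final; HEK293 cells bearing human TRHR; 5 min compound preincubation at RT; concentration-response over 15 points, triplicates.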

Assay [18] has the same target. Description: qHTS assay to identify small molecule agonists of the thyrotropin-releasing hormone receptor (TRHR) signaling pathway (AID 1346891; calls by dose curve;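 also: HEK293 cells expressing TRHR with calcium dye readout; series mostly up to about 58 µM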). An outline of the steps:
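Compounds were tested as agonists at 15 concentrations, in triplicate, on TRHR-Hek293 cells; calcium-sensitive dye fluorescence was recorded for 3 min following addition.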

Values joined by “and” are separate entries in the source; they are usually repeats but may differ in a detail not shown here. Equal values may be shown once. Inconclusive results are not listed. Active and inactive are the calls of the source. Unless noted, calls follow the shape of the dose curve; as a rule, active = well fitted curve in the direction sought with a large enough effect in the repeat runs; inconclusive = weak or mixed curves; inactive = no such curve, though single readings can be large; an effect the other way counts as inactive or inconclusive.

Thyrotropin receptor (Homo sapiens), sequence (P16473 whole entry, looked up): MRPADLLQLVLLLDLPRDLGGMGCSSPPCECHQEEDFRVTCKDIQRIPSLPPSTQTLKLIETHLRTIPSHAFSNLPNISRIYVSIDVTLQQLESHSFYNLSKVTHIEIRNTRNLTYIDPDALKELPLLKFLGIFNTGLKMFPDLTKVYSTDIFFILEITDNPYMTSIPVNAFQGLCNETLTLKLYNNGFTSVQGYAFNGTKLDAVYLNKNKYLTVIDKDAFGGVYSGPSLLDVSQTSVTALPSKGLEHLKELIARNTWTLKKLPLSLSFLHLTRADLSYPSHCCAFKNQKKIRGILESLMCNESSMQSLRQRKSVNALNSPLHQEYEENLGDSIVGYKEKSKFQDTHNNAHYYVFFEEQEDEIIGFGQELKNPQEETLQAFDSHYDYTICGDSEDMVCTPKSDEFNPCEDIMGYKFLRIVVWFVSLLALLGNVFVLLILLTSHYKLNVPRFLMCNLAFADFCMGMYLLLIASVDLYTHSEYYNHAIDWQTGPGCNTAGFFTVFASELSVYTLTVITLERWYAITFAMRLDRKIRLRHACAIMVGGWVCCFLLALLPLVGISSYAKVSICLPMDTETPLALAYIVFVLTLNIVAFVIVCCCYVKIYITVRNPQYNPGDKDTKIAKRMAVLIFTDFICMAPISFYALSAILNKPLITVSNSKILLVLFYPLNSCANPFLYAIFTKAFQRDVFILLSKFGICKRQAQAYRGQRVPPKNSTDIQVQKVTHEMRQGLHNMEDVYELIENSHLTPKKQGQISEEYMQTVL
Estrogen receptor beta (Homo sapiens), sequence (Q92731 whole entry, looked up): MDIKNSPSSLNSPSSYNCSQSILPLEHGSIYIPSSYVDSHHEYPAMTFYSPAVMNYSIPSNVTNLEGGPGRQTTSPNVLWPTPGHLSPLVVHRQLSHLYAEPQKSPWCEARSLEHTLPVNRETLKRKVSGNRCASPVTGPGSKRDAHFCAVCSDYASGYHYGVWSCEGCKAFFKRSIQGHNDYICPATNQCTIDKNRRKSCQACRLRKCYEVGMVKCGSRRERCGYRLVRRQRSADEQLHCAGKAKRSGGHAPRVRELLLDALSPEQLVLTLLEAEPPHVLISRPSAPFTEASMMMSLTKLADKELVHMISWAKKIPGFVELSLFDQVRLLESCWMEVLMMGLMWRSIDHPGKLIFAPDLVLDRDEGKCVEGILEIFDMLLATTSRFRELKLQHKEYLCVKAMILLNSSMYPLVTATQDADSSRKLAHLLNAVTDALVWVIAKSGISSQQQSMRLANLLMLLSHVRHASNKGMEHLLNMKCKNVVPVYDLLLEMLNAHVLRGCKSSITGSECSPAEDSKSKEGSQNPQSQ
Thyrotropin-releasing hormone receptor (Homo sapiens), sequence (P34981 whole entry, looked up): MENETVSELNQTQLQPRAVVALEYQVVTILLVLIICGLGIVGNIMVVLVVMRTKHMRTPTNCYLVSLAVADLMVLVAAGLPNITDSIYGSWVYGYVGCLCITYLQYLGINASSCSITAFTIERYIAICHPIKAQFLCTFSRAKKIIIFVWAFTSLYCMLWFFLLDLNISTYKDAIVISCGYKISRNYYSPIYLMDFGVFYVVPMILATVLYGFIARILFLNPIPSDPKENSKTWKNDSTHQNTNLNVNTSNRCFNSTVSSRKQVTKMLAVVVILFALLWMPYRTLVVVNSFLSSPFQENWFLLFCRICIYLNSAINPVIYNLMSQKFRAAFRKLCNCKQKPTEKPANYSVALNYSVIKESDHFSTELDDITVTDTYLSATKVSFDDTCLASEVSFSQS
Progesterone receptor (Homo sapiens), sequence (P06401 whole entry, looked up): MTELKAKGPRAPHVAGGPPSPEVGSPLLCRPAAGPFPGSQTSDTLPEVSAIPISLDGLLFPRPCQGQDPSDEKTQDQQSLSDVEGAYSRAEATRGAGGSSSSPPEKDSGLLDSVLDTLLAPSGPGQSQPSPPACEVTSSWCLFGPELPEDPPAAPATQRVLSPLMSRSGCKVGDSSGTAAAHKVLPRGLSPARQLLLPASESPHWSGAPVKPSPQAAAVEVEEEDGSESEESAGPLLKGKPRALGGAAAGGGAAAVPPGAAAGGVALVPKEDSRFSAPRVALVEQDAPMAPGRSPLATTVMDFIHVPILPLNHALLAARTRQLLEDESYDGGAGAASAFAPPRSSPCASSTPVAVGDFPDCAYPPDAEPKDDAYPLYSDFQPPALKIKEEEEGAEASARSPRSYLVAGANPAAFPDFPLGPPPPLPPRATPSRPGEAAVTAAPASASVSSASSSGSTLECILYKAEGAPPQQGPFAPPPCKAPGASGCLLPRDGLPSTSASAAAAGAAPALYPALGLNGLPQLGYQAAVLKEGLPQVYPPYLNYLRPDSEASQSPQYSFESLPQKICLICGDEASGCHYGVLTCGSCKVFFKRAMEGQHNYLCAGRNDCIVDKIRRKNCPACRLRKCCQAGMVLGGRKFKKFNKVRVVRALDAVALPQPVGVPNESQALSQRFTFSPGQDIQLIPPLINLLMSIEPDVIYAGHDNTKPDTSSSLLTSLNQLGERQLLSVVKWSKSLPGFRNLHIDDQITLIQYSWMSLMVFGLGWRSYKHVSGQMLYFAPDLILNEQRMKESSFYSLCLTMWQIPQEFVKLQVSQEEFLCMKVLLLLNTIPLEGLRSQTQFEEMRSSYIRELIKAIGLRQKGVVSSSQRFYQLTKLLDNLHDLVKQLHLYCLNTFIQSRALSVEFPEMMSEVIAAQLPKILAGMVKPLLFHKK
Androgen receptor (Homo sapiens), sequence (P10275 whole entry, looked up): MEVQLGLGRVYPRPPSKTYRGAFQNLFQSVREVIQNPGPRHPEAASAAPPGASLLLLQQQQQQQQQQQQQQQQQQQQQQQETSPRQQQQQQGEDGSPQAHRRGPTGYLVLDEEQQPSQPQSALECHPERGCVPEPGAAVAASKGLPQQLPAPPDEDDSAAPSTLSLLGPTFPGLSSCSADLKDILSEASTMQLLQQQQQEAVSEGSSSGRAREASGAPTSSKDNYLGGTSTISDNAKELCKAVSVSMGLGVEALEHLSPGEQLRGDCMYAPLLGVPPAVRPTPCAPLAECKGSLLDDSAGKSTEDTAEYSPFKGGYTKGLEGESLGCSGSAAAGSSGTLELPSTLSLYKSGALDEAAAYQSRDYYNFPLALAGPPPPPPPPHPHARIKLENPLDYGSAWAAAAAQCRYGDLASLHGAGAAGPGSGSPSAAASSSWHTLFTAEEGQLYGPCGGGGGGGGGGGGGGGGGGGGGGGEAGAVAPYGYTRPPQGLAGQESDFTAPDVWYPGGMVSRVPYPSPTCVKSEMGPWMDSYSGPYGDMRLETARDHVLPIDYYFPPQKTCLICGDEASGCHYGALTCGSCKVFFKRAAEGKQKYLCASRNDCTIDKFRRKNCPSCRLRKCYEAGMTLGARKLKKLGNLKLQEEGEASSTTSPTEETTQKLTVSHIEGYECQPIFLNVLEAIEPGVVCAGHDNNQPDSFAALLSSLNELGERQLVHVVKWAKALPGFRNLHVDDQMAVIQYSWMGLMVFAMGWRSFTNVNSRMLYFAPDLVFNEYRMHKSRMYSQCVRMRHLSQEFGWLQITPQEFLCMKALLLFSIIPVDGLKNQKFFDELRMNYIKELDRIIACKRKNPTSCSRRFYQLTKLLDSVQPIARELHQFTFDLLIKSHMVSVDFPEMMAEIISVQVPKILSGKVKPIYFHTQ

Consider `O=C1N=C(O)CN1/N=C/c1ccc(-c2ccc([N+](=O)[O-])cc2)o1`, for which the Potency entry in assay [1], in [3], in [4], in assay [7], in assay [8] and in assay [9] was “inactive” throughout. Also, the Potency entry in assay [10], in assay [11] and in [12] was “inactive” in each case. Further, the Potency in [2] is 30.6 µM (active) and 23.7 µM (active); in assay [6], 27.3 µM (active) and 26.6 µM (active). In addition, the result in assay [5] was inactive.

With `O=c1c(-c2ccc(O)cc2)coc2cc(O)ccc12`, the Potency in assay [1] was 13.5 µM (active) and 19.3 µM (active). Besides, the Potency result in assay [2], in [13], in [4], in [6], in assay [7] and in assay [9] was “inactive” throughout. Moreover, the Potency entry in assay [10] and in assay [12] was “inactive” in each case. The result in assay [5], in [14] and in assay [15] was inactive.

As for `Cc1cc(NS(=O)(=O)c2ccc(N)cc2)no1`, the Potency result in assay [1], in assay [16], in assay [2], in assay [3], in assay [4] and in assay [6] was “inactive” in each case. Also, the Potency entry in assay [7], in assay [8], in assay [9], in [10], in assay [11] and in assay [12] was “inactive” throughout. For the same compound, the compound was classed as inactive in assay [5] and in [15].

As for `CS(=O)(=O)c1ccc([C@@H](O)[C@@H](CO)NC(=O)C(Cl)Cl)cc1`, the Potency result in assay [1], in assay [2], in assay [3], in assay [4], in [6] and in assay [7] was “inactive” in each case. The Potency result in [8], in assay [9], in assay [10] and in assay [12] was “inactive” throughout. In addition, the result in assay [15] was inactive.

As to `S=c1nc[nH]c2nc[nH]c12`, the Potency entry in assay [1], in [16], in assay [2], in [6], in assay [7] and in [18] was “inactive” each time. Further, the Potency was 7.51 µM (active) and 3.35 µM (active) in [3]; 8.41 µM (active) in [9]; 4.74 µM (active) and 11.9 µM (active) in assay [10]. Also, the compound was classed as inactive in assay [5], in assay [14], in assay [15] and in assay [17].

With `C=C(C)C(=O)OCC(CC)(COC(=O)C(=C)C)COC(=O)C(=C)C`, the Potency result in [2], in assay [3], in assay [4], in assay [6], in assay [7] and in assay [8] was “inactive” in each case. The Potency entry in assay [9], in assay [10], in assay [11], in assay [12] and in [18] was “inactive” throughout. The compound was classed as inactive in [5], in assay [14] and in assay [17].

For the compound `c1ccc2[nH]cnc2c1`, the Potency entry in assay [1], in assay [2], in assay [3], in assay [4], in assay [6] and in [7] was “inactive” throughout. Moreover, the Potency result in assay [8], in assay [10], in [11], in assay [12] and in assay [18] was “inactive” in each case. Further, the outcome in assay [15] and in assay [17] was inactive.
